Experimental data reported in PubChem BioAssay AID624504 (Sanford-Burnham Center for Chemical Genomics, 2012).
Out of some 5,000 compounds screened, about 3,900 (78%) were called active. Rule as the data show it: active = inhibition above about 22%; inactive = the rest. So high a share suggests a set chosen from earlier hits. Only a sample is shown.

Assay: fluorescence retest of MPTP screen hits in isolated mitochondria, single concentration (AID 624504);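 also: 0% = DMSO vehicle and 100% = positive control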
Conditions: membrane potential, Rhodamine 123 fluorescence, at 10 µM, stronger effect = higher value
In the case of `S=C(NCC1COc2ccccc2O1)Nc1ccc(Br)cc1` (stereo unspecified), the inhibition is reported as 93.1% (active).
For `CN(C)Cc1ccccc1C1(O)c2ccccc2CSc2ccccc21` (stereo unspecified), the inhibition was -8.88% (inactive).
With `COc1ccc(Br)cc1C(=O)NC(=S)Nc1cc(-c2nc3ccccc3[nH]2)ccc1C` the inhibition was 51% (active).
With `CC(C)c1ccc(NC(=S)NC2CC3C=CC2C3)cc1` (stereo unspecified) the inhibition was 91% (active).
In the case of `CCCCCCc1cc2cc(-c3nnc(-c4ccccc4)o3)c(=O)oc2cc1O`, the inhibition is reported as 1.15% (inactive).
For `Cc1oc2cc([N+](=O)[O-])c(O)c([N+](=O)[O-])c2c1C(=O)c1ccc(Br)cc1`, the inhibition was 61.8% (active).
In the case of `Cc1nc2nc(SCC(=O)Nc3cccc(F)c3)[nH]c2cc1Br`, the inhibition is reported as 81.1% (active).
In the case of `O=[N+]([O-])c1cc(Cl)cc(/C=N/NC(=S)Nc2cc(S(=O)(=O)N3CCOCC3)ccc2Cl)c1O`, the inhibition is reported as 5.99% (inactive).
In the case of `COc1cc2c3c(c1)/C(=C1/SC(=S)NC1=O)C(=O)N3C(C)(C)C=C2C`, the inhibition is reported as 49.1% (active).
For `O=C(N/N=C/c1ccc(O)c(O)c1)C1c2ccccc2Oc2ccccc21`, the inhibition was -9.84% (inactive).
For `Cc1cc(OCCCC(=O)NCCN2C(=O)S/C(=C\c3cccnc3)C2=O)ccc1Cl`, the inhibition was 68.6% (active).
In the case of `Cc1nc(CNS(=O)(=O)c2ccc(Oc3ccccc3)cc2)cs1`, the inhibition is reported as 88.2% (active).
In the case of `CC(C)(CCl)C(=O)Nc1ccc(Sc2ccc(F)cc2)cc1`, the inhibition is reported as 80.4% (active).
For `CN(c1ccccc1)S(=O)(=O)c1cccc(NC(=O)Cc2ccc(Cl)cc2)c1`, the inhibition was 81.2% (active).
For `CCCCCc1c(Cc2ccccc2)ncn1CCc1ccccc1OC`, the inhibition was 106% (active).
With `N=c1n(Cc2ccc(Cl)cc2)c2ccccc2n1CC(O)c1ccco1` (stereo unspecified) the inhibition was 4.39% (inactive).
In the case of `CCOC(=O)c1cc2cc(-c3c(C(=O)OCC)oc4cc(O)cc(O)c4c3=O)ccc2o1`, the inhibition is reported as 47.3% (active).
With `CN(c1cccc(NC(=O)Nc2ccc(Cl)cc2)c1)S(C)(=O)=O` the inhibition was 91.2% (active).
With `COc1cccc(CNS(=O)(=O)c2ccc3c(c2)CC(C)N3C(=O)C2CCC2)c1` (stereo unspecified) the inhibition was 91.1% (active).
For `O=c1c2ccccc2nc2n1C(CSCc1ccccc1)CS2` (stereo unspecified), the inhibition was 26.1% (active).
With `O=C(Nc1ccc(Cl)cc1)Nc1nnc(/C=C/c2ccccc2)s1` the inhibition was 67% (active).
For `COc1cc(NS(=O)(=O)c2ccc(NC(C)=O)cc2)cc(OC)c1`, the inhibition was 47.9% (active).
For `c1ccc(-c2cc3c(NCC4COc5ccccc5O4)ncnc3s2)cc1` (stereo unspecified), the inhibition was 70.6% (active).
For `Cc1ccc(NC(=O)COc2ccc(-n3ccnc3)cc2)cc1Cl`, the inhibition was 94.1% (active).
With `C=CC[n+]1c(-c2ccc(C)cc2)csc1NNC(=O)Nc1ccccc1` the inhibition was 83.2% (active).
For `Oc1c(Br)cccc1/C=N/Nc1c(F)c(F)c(F)c(F)c1F`, the inhibition was 72.3% (active).
With `C=CCSc1nsc(NC(=O)Nc2cccc(C(C)=O)c2)n1` the inhibition was 84.6% (active).
For `Cc1nn(C)cc1CNC(=O)Nc1ccc(Cl)cc1`, the inhibition was 96.6% (active).
In the case of `CC(C)N1C(=S)SC(C)(C)C1n1oc(=O)n(-c2ccc(Cl)c(Cl)c2)c1=O` (stereo unspecified), the inhibition is reported as 80.6% (active).
With `O=C(CSCc1ccc(Br)cc1)Nc1ccc(S(=O)(=O)N2CCCCCC2)cc1` the inhibition was 80.4% (active).
In the case of `O=[N+]([O-])c1ccc(NS(=O)(=O)c2ccccc2)c(Cl)c1`, the inhibition is reported as 97.2% (active).
In the case of `O=C(Nc1ccccc1)c1ccccc1NC(=O)C(F)(F)F`, the inhibition is reported as 85% (active).
For `Cc1ccc(-c2nc(-c3cccnc3)sc2CC(=O)Nc2ccc(C)c(Cl)c2)cc1`, the inhibition was 90.8% (active).
In the case of `O=C(Nc1nnc(SCc2ccccc2Cl)s1)c1cccc([N+](=O)[O-])c1`, the inhibition is reported as 79.5% (active).
With `NC(N)=N/N=C/c1ccc(Cl)c([N+](=O)[O-])c1` the inhibition was -8.15% (inactive).
For `CC(C)CC(=O)N/C(N)=N/c1nc2ccccc2s1`, the inhibition was 50% (active).
With `O=C(NCCCN1CCN(c2ccc(F)cc2)CC1)Nc1ccc([N+](=O)[O-])cc1` the inhibition was 89.6% (active).
With `N#Cc1c(-c2cccs2)nc(SCC(=O)c2ccc(Br)cc2)[nH]c1=O` the inhibition was 61.2% (active).
In the case of `CCCOc1ccc(C(=O)C(CCC(CNCC)C(=O)c2ccc(OCCC)cc2)CNCC)cc1` (stereo unspecified), the inhibition is reported as -13.8% (inactive).
For `c1ccc2c(CSCc3nc4ccccc4[nH]3)cccc2c1`, the inhibition was 55.6% (active).
With `O=C(Nc1cccc(C(F)(F)F)c1)c1ccc(N2CCNCC2)c([N+](=O)[O-])c1` the inhibition was -27% (inactive).
In the case of `Cc1nc2c(OCc3ccc(Cl)cc3)cccn2c1N(C)Cc1cccs1`, the inhibition is reported as 106% (active).
For `Cc1ccc2nnn(Cc3cccc(C(C)(C)C)c3O)c2c1`, the inhibition was 98.9% (active).
With `O=C(NNC(=O)c1csc(-c2cccnc2)n1)Nc1ccc(Cl)cc1` the inhibition was 68.5% (active).
For `CCOC(=O)c1c(NC(=O)CSc2cn(CC)c3ccccc23)sc2c1CCC2`, the inhibition was -4.21% (inactive).
With `CC(C)c1ccccc1OCC(O)CN(CC(O)COc1cccc2ccccc12)C(C)C` (stereo unspecified) the inhibition was 4.85% (inactive).
For `FC(F)(F)Oc1ccc(NC(=S)NCc2ccccc2)cc1`, the inhibition was 90.9% (active).
With `Cn1nc(C(F)(F)F)c(C(=O)Nc2cccc(C(F)(F)F)c2)c1SCc1ccc(Cl)cc1` the inhibition was 63.4% (active).
In the case of `CCCOc1ccc(Cc2c(Cl)nc(SC)nc2NC)cc1`, the inhibition is reported as 93.6% (active).
For `CCN(CC)S(=O)(=O)c1ccc(N(C)Cc2ccc(C(F)(F)F)cc2)nc1`, the inhibition was 93.6% (active).
For `c1ccc2c(c1)C(=NC1CCCCC1)NC2=NC1CCCCC1`, the inhibition was 92.1% (active).
With `Cc1ccc(NC(=O)Nc2nnc(-c3ccncc3)s2)cc1` the inhibition was 81.7% (active).
In the case of `Cc1cc(C=O)c(C)n1-c1ccc(NC2CCCCC2)c([N+](=O)[O-])c1`, the inhibition is reported as 41.9% (active).
For `C=C1c2c(Cl)ccc(O)c2C(O)=C2C(=O)[C@]3(O)C(O)=C(C(N)=O)C(=O)[C@@H](N(C)C)[C@@H]3[C@@H](O)C12` (stereo partly specified), the inhibition was -13.7% (inactive).
In the case of `CC(NC(=S)Nc1ccc(OC(F)F)cc1)c1ccc(F)cc1` (stereo unspecified), the inhibition is reported as 93.7% (active).
With `CCCC(C(=O)OCCN(CC)CC)(c1ccccc1)c1ccccc1` the inhibition was 4.44% (inactive).
For `O=C(Nc1nnc(SCc2ccc(Cl)cc2Cl)s1)C1COc2ccccc2O1` (stereo unspecified), the inhibition was 72.7% (active).
With `Cn1nccc1C(=O)NC1CCCc2c1cnn2-c1ccccc1F` (stereo unspecified) the inhibition was 96.6% (active).
For `COc1cc(CC(=O)Nc2nc(-c3ccc(F)c(F)c3)cs2)cc(OC)c1OC`, the inhibition was 93.2% (active).
For `O=C(Nc1cccc(-c2cccc(Cl)c2)c1)C1CCN(C2CCC2)CC1`, the inhibition was -9.69% (inactive).
For `CCCC[C@@H]1CN=C(N)N1CCc1cc(C(F)(F)F)cc(C(F)(F)F)c1`, the inhibition was -7.58% (inactive).
